Screening results as filed in PubChem.
HCV inhibitor: qHTS Assay for Inhibitors of Hepatitis C Virus (HCV). Huh7.5.1 HCVcc-Cre infection, luciferase reporter, 44 h. Potency, µM (titrated, usually from 41.8 µM), for inactives: at the highest dose activity change, negative = inhibition, hits mostly inhibitors. hit rate 3.4% among 340,000; note: % is set by controls: 0 for no effect and ±100 for the full control effect
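Infectious HCV cell culture screen: compound-treated cells (1,000/well, pre-plated 4 h) are infected with HCVcc-Cre at roughly 0.5 moi and grown 44 h. Infection is quantified by luciferase signal after 15 min substrate incubation at room temperature.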
Pf growth 48h: Primary qHTS for delayed death inhibitors of the malarial parasite plastid, 48 hour incubation; P. falciparum luciferase growth in erythrocytes, 48 h; Potency, µM (titrated, usually from 28.7 µM), for the others: top-dose activity change, negative = inhibition, actives largely listed as inhibitors; hit rate 5.9% among 310,000; note: % is set by controls: 0 for no effect and ±100 for the full control effect
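Compounds are pin-transferred into medium, infected erythrocytes (2% hematocrit, 0.1% parasitemia final) are added, and plates sit one parasite generation at 37 C in 5% CO2. Detection reagent is then added and luminescence measured.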
NS1 inh: qHTS Assay for Inhibitors of Influenza NS1 Protein Function | Potency, µM (top dose mostly 46.1 µM), for inactives: top-dose activity, positive = more growth | hit rate 0.4% among 270,000; calls by dose curve; note: actives are rising curves; nearly all actives have a fitted effect of over 50% in size
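Growth recovery, yeast-based: influenza A NS1 expressed in S. cerevisiae causes slow growth, and suppressors are detected by OD600. The parent strain without NS1 is used as positive control.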
Vaccinia mCherry: qHTS for Stage-Specific Inhibitors of Vaccinia Orthopoxvirus: mCherry Reporter Primary qHTS; Vaccinia virus mCherry reporter infection, fluorescence; hit rate 0.63% among 310,000; Potency, µM (top dose mostly 36.5 µM), for the others: at the highest dose activity change, negative = inhibition, hits mostly inhibitors; AID 720579, 2013; calls by dose curve; tested in A549 cells; note: % is set by controls: 0 for no effect and ±100 for the full control effect; nearly all actives have a fitted effect of over 35% in size
Vaccinia Venus: qHTS for Stage-Specific Inhibitors of Vaccinia Orthopoxvirus: Venus Reporter Primary qHTS; Vaccinia virus Venus reporter expression, fluorescence; Potency, µM (doses to about 36.5 µM), inactives show at the top dose activity change, negative = inhibition, hits mostly inhibitors; hit rate 0.46% among 330,000; AID 720580, 2013; calls by dose curve; tested in A549 cells; note: % is set by controls: 0 for no effect and ±100 for the full control effect; nearly all actives have a fitted effect of over 30% in size
Pf growth 96h: Primary qHTS for delayed death inhibitors of the malarial parasite plastid, 96 hour incubation; P. falciparum luciferase reporter growth, 96 h; Potency, µM (titrated, usually from 28.7 µM), inactives show at the highest dose activity change, negative = inhibition, most hits filed as inhibitors; hit rate 6.9% among 320,000; AID 504834, 2011; note: % is set by controls: 0 for no effect and ±100 for the full control effect
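P. falciparum expressing integrated firefly luciferase grown in erythrocytes (2% hematocrit, 0.05% parasitemia final) with compounds for 96 hours at 37 C, 5% CO2. Growth inhibition read as loss of luminescence after adding luciferase detection reagent.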
* = called active by the depositor; ! = not confirmed by another sample; [ ] = remark or other dose. An excerpt weighted towards active compounds, which were near 11% of everything screened. Unless noted, calls come from the whole dose curve; as a rule, active = well fitted inhibition curve with a large enough effect; inconclusive = small, poorly fitted or top-dose-only effect, or another doubt; inactive = no such curve, though single readings can be large or run the other way. Potency is the fitted concentration of half-maximal effect.

`Cc1ccc(-n2nnc3c(=O)n(CC(=O)N4CCOCC4)cnc32)cc1` gave HCV inhibitor 5.4%, Pf growth 48h 8.7%, NS1 inh -14.2%, Vaccinia mCherry inactive, Vaccinia Venus -4.0% and Pf growth 96h 25.9%.
Screening C=CCOC(=O)/C(=C\c1cccc2ccccc12)NC(=O)c1ccccc1 returned HCV inhibitor 7.94µM*, Pf growth 48h inconclusive, NS1 inh -26.0%, Vaccinia mCherry inactive[1.46 µM], Vaccinia Venus -28.6% and Pf growth 96h 6.7%.
Screening C=CCc1cccc(CNc2nc3ccccc3n2CC)c1O returned HCV inhibitor inconclusive, Pf growth 48h 14.7µM*, NS1 inh -92.3%, Vaccinia mCherry inconclusive and Vaccinia Venus inconclusive.
O=C(Nc1ccsc1C(=O)NC1CCCCC1)c1ccccc1 was read as HCV inhibitor -3.7%, Pf growth 48h 7.38µM*, NS1 inh -1.4% and Pf growth 96h inconclusive.
`COc1ccc(C2SCC(C(=O)O)N2C(C)=O)cc1OC` (configuration not stated) gave HCV inhibitor 12.8%, NS1 inh -34.2% and Pf growth 96h inconclusive.
For CCOC(=O)[C@H]1[C@H]2COc3ccc(OC)cc3[C@H]2N2C(=O)CN(Cc3ccccc3)C(=O)[C@@]12C the results were HCV inhibitor 5.7%, Vaccinia mCherry inactive and Vaccinia Venus 5.7%.
Screening O=C1N=C(N2CCOCC2)S/C1=C/c1ccc(-c2ccccc2Cl)o1 returned HCV inhibitor inconclusive, Pf growth 48h inconclusive, NS1 inh -4.4% and Pf growth 96h inconclusive.
For COc1ccc(OC)c(-c2csc(N(Cc3ccco3)C(=O)c3ccco3)n2)c1 the results were HCV inhibitor inconclusive, Pf growth 48h inconclusive, Vaccinia mCherry -21.2%, Vaccinia Venus -13.9% and Pf growth 96h inconclusive.
For COc1ccc(NC(=O)COc2ccccc2)cc1Cl the results were HCV inhibitor inconclusive, Pf growth 48h 5.8%, NS1 inh -28.3%, Vaccinia mCherry -22.0%, Vaccinia Venus -15.1% and Pf growth 96h inconclusive.
CC[C@]1(c2ccccc2C)ON(c2ccccc2C(F)(F)F)C1=O was read as HCV inhibitor 0.3%, Pf growth 48h 2.62µM*, Vaccinia mCherry -3.5%, Vaccinia Venus -24.3% and Pf growth 96h inconclusive.
`COc1cc(OC)c2ccc(=O)oc2c1C(CC(=O)N1CCN(c2ccccc2)CC1)c1ccc2c(c1)OCO2` (configuration not stated) gave HCV inhibitor inconclusive, Pf growth 48h 11.7µM*, NS1 inh 7.8%, Vaccinia mCherry inconclusive, Vaccinia Venus inconclusive and Pf growth 96h 13.1µM*.
COc1c(Cl)cc(Cl)cc1/C=C(\C#N)c1nc(-c2ccc(Cl)cc2)cs1 was read as Vaccinia mCherry -5.5% and Vaccinia Venus 5.4%.
For CCOc1ccccc1C(=O)Nc1cc(Cl)ccc1O the results were HCV inhibitor 7.08µM*, Pf growth 48h 3.29µM*, NS1 inh -85.5%, Vaccinia mCherry inconclusive and Vaccinia Venus inconclusive.
Screening NC12CC3CC(C1)CC(CO)(C3)O2 returned HCV inhibitor -3.5%, Pf growth 48h 0.0%, NS1 inh 0.4%, Vaccinia Venus -14.3% and Pf growth 96h 8.28µM*.
COc1ccc(NC(=O)CSc2nnc(C)s2)cc1S(=O)(=O)N1CCOCC1 was read as HCV inhibitor 5.5%, Pf growth 48h -18.1% and Pf growth 96h 10.4µM*.
CSc1nnc(-c2cccs2)n1C was read as HCV inhibitor 20.1%, Pf growth 48h 11.9%, NS1 inh 0.0%, Vaccinia mCherry -8.7%, Vaccinia Venus -4.2% and Pf growth 96h 46.7%.
Oc1ccc(CN2CCCc3ccccc32)c2cccnc12 was read as HCV inhibitor 10µM*, Pf growth 48h 13.1µM*, NS1 inh -55.2%, Vaccinia mCherry inconclusive, Vaccinia Venus inconclusive and Pf growth 96h 12.1%.
`CNc1ccc(-c2nc(-c3ccncc3)no2)cc1[N+](=O)[O-]` gave Vaccinia mCherry -16.1% and Vaccinia Venus -5.3%.
`O=C(Nc1nccs1)c1ccc[nH]c1=O` gave HCV inhibitor 11.6%, Pf growth 48h 42.0%, NS1 inh 14.8% and Pf growth 96h 9.3%.
For CC(C)(C)c1ccccc1NC(=S)NC1CCCC1 the results were HCV inhibitor -7.8%, Pf growth 48h 0.0%, NS1 inh -59.2% and Pf growth 96h -19.4%.
CC(C)c1onc(C(=O)N2CCCCC2)c1[N+](=O)[O-] was read as HCV inhibitor 12.0%, Pf growth 48h -14.3%, NS1 inh 0.0%, Vaccinia mCherry -14.6%, Vaccinia Venus -22.7% and Pf growth 96h 2.3%.
Screening COc1cc(OC)c(-c2nn3c(-c4n[nH]c5c4CCC5)nnc3s2)cc1OC returned Vaccinia mCherry 7.08µM*! and Vaccinia Venus inconclusive.
Screening CC(=O)N(C1=C(Cl)C(=O)c2ccccc2C1=O)C1CCCCC1 returned HCV inhibitor 7.94µM*, Pf growth 48h inconclusive, NS1 inh -91.7%, Vaccinia mCherry inconclusive, Vaccinia Venus inconclusive and Pf growth 96h inconclusive.
`COC(=O)c1nn(-c2nc(-c3ccc(OC)c(OC)c3)cc(C(F)(F)F)n2)cc1[N+](=O)[O-]` gave HCV inhibitor 12.6%, Pf growth 48h -17.3% and Pf growth 96h 16.5µM*.
Cc1c(OCC(=O)NCc2cccnc2)ccc2c3c(c(=O)oc12)CCC3 was read as HCV inhibitor -13.5%, Pf growth 48h -6.1%, NS1 inh 27.7% and Pf growth 96h -7.3%.
For O=C(NCc1ccc2c(c1)OCO2)c1ccc(CS(=O)Cc2cccc(Cl)c2)o1 (configuration not stated) the results were HCV inhibitor -18.7%, Pf growth 48h 1.0%, NS1 inh -4.2%, Vaccinia mCherry -3.9%, Vaccinia Venus -22.2% and Pf growth 96h 25.1%.
For CCOC(=O)c1c(NC(=O)c2ccco2)n(C2CCCCC2)c2nc3ccccc3nc12 the results were HCV inhibitor inconclusive, Pf growth 48h inconclusive, NS1 inh 14.2%, Vaccinia mCherry -6.8%, Vaccinia Venus 5.4% and Pf growth 96h 10.4µM*.
For C[C@H]1CN([C@@H](C)CO)C(=O)CCCn2nncc2CO[C@H]1CN(C)S(=O)(=O)c1ccc(Oc2ccccc2)cc1 the results were Vaccinia mCherry -25.5% and Vaccinia Venus -14.0%.
COc1cccc(C2CC(c3ccc(Br)cc3)=NN2C(=O)c2ccncc2)c1OC (configuration not stated) was read as HCV inhibitor inconclusive, Pf growth 48h 11.7µM*, Vaccinia mCherry 14.1µM*, Vaccinia Venus inconclusive and Pf growth 96h inconclusive.
